# Experimental data taken from ChEMBL document CHEMBL3988442, “University of Dundee, Small-Polar-MMV Screening Library” (2021).
# About 950 (1.4%) of roughly 69,000 compounds showed an effect of 50% or more. The list comes from a sample in which strong results are over-represented; it also holds similar structures and randomly drawn compounds.
# Test system: Mycobacterium tuberculosis
# Test: Cornell M. t heat shock assay; note: in the data most compounds retested in dose-response had high values
# Assay type: functional, organism-based
# Parameters: dose or concentration left out as unconfirmed
row,Structure (SMILES),Percent Effect [%]
1,Cl.c1cc(CNCc2ccc(Cn3cncn3)cc2)c2c(c1)OCCO2,-1.246
2,O=C(O)C(F)(F)F.O=C(O)C(F)(F)F.O=C1N(c2cncnc2)CCC12CCCN(Cc1cccnc1)C2 (configuration not stated),-18.13
3,CN(CCc1ccccn1)Cc1nccn1Cc1ccccc1,101.1
4,CCCN(CC(=O)N1CCNCC1)C(=O)c1cccc(Cl)c1.O=C(O)C(F)(F)F,0.5334
5,Cc1cc(NCCNc2cccnc2)nc(-c2ccccc2O)n1,65.56
6,Cc1cc(CN2CC[C@H]3C(=O)N(c4ccccc4)CCO[C@H]3C2)no1.O=C(O)C(F)(F)F,-6.692
7,CN(C)C(=O)[C@H]1CO[C@H]2CCN(c3ncc(F)cn3)C[C@H]2C1.O=C(O)C(F)(F)F,5.292
8,COc1ccccc1OCCNCc1c(C)nn(C)c1N(C)C.Cl,31.69
9,Cc1cc(=O)[nH]c(-n2nc(C3CC3)cc2N)n1,101
10,CCN(CC)Cc1cn2c(n1)CN(C(=O)c1cnccn1)CC2.O=C(O)C(F)(F)F,-4.073
11,COc1cccc(C(=O)N2C[C@H]3CC[C@@H]2CN(Cc2cscn2)C3)c1,-27.99
12,NC(=O)N1C[C@H]2CN(Cc3nccs3)C[C@H]2C1.O=C(O)C(F)(F)F,-3.349
13,CCC(=O)N1CCC2(CC1)CN(CCO)Cc1ccccc12.O=C(O)C(F)(F)F,-19.17
14,CC(C)N(C)Cc1cc(=O)n2c(n1)CN(S(=O)(=O)C1CC1)CCC2.O=C(O)C(F)(F)F,3.887
15,CCc1noc(CNc2nc(-c3cccnc3)nc3c2CCNCC3)n1,-6.144
16,Cl.O=C(c1ccnc(C2CCNCC2)c1)N1CCCOCC1,-3.625
17,Cc1ccc(CN2CCC3(CC2)CN(c2ccccc2)C(=O)CO3)o1.O=C(O)C(F)(F)F,-15.41
18,Cc1oc(-c2nc(C#N)c(NC3CC3)o2)cc1S(=O)(=O)N1CCCC1,-1.847
19,CN(C)c1nc2c(c(N(C)Cc3n[nH]c4c3CCCC4)n1)CCNCC2,31.61
20,Cc1cccnc1CN1CCOC(Cc2cccc3ccccc23)C1 (configuration not stated),106.2
21,O=c1cc(CN2CCCC2)nc2n1CCCN(Cc1ccsc1)C2,-27.96
22,COc1ccc(NC(=O)Cn2nc(C)c(C)cc2=O)cc1,2.037
23,O=C(O)C(F)(F)F.O=C(O)C(F)(F)F.O=C1NC2(CCN(Cc3cccs3)CC2)CC1c1ccncc1 (configuration not stated),-33.96
24,FC(F)(F)c1ccccc1CN1CCOC[C@H](Oc2cccnc2)C1,-28.03
25,Cc1cc(N2CCOCC2)ccc1NC(C)c1nc(C(C)(C)C)no1 (configuration not stated),72.1
26,COc1ccc(N2CCN(C(=O)Cn3nccc3C)CC2(C)C)cc1,16.6
27,CNCC(=O)N1CCCC(c2nccnc2Oc2cccc(F)c2)C1.Cl (configuration not stated),-3.012
